# Assay results published in PubChem BioAssay AID1159580 (chemical genetic matrix, 2015).
# Where “and” joins values, the source holds several entries; their conditions need not be identical. Equal entries are not always repeated. In all, about 5,500 compounds went through this assay and about 2,000 (36%) were called active. Not shown: some 18% with an inconclusive outcome. This is one part of the list. Unmarked numbers belong to inactive results. No stated cut-off is given here; in the data, active means normalized growth mostly below about 0.91 (no sharp cut-off); inconclusive means no clear call, values can overlap the other calls; inactive means mostly above about 0.92.
# Assay: chemical genetic growth profiling, strain panel (AID 1159580);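 further: tested at 20 µM; growth read once vehicle control cultures reached saturation at 30 °C; 1 = growth at the plate median or of vehicle wells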
# Details: S. cerevisiae deletion strains, growth OD
structure (smiles),measurement,setting,value
COc1c(N2CCNC(C)C2)c(F)cc2c(=O)c(C(=O)O)cn(C3CC3)c12 (stereo unspecified),normalized growth,"locus YAL013W, strain DEP1, stronger effect = lower value",0.984
same,normalized growth,"locus YAL021C, strain ccr4, stronger effect = lower value",0.972
same,normalized growth,"locus YAL026C, strain drs2, stronger effect = lower value",0.955
same,normalized growth,"locus YAL030W, strain snc1, stronger effect = lower value",0.985
same,normalized growth,"locus YBL061C, strain skt5, stronger effect = lower value",0.992
same,normalized growth,"locus YBR009C, strain hhf1, stronger effect = lower value",0.968
same,normalized growth,"locus YBR021W, strain FUR4, stronger effect = lower value",0.951
same,normalized growth,"locus YBR023C, strain chs3, stronger effect = lower value",0.982
same,normalized growth,"locus YBR171W, strain sec66, stronger effect = lower value",0.985
same,normalized growth,"locus YBR229C, strain ROT2, stronger effect = lower value",1.01
same,normalized growth,"locus YBR231C, strain swc5, stronger effect = lower value",0.985
same,normalized growth,"locus YBR279W, strain paf1, stronger effect = lower value",0.986
same,normalized growth,"locus YCL011C, strain gbp2, stronger effect = lower value",0.966
same,normalized growth,"locus YCL016C, strain dcc1, stronger effect = lower value",0.899 (active)
same,normalized growth,"locus YCL029C, strain bik1, stronger effect = lower value",1.01
same,normalized growth,"locus YCL061C, strain MRC1, stronger effect = lower value",0.957
same,normalized growth,"locus YCL069W, strain vba3, stronger effect = lower value",0.994
same,normalized growth,"locus YCR088W, strain abp1, stronger effect = lower value",0.973
same,normalized growth,"locus YDL005C, strain med2, stronger effect = lower value",0.998
same,normalized growth,"locus YDL035C, strain GPR1, stronger effect = lower value",1
same,normalized growth,"locus YDL040C, strain nat1, stronger effect = lower value",0.984
same,normalized growth,"locus YDL074C, strain BRE1, stronger effect = lower value",0.965
same,normalized growth,"locus YDL101C, strain DUN1, stronger effect = lower value",1.01
same,normalized growth,"locus YDL134C, strain PPH21, stronger effect = lower value",1.02
same,normalized growth,"locus YDL185W, strain tfp1, stronger effect = lower value",1.01
same,normalized growth,"locus YDL192W, strain arf1, stronger effect = lower value",1.02
same,normalized growth,"locus YDR001C, strain nth1, stronger effect = lower value",0.976
same,normalized growth,"locus YDR069C, strain doa4, stronger effect = lower value",0.99
same,normalized growth,"locus YDR101C, strain arx1, stronger effect = lower value",0.993
same,normalized growth,"locus YDR137W, strain rgp1, stronger effect = lower value",0.883
same,normalized growth,"locus YDR150W, strain NUM1, stronger effect = lower value",1.02
same,normalized growth,"locus YDR159W, strain sac3, stronger effect = lower value",0.867
same,normalized growth,"locus YDR162C, strain NBP2, stronger effect = lower value",1.01
same,normalized growth,"locus YDR195W, strain ref2",1
same,normalized growth,"locus YDR297W, strain sur2, stronger effect = lower value",0.982
same,normalized growth,"locus YDR318W, strain mcm21, stronger effect = lower value",1
same,normalized growth,"locus YDR334W, strain swr1, stronger effect = lower value",0.981
same,normalized growth,"locus YDR335W, strain msn5, stronger effect = lower value",0.972
same,normalized growth,"locus YDR388W, stronger effect = lower value",0.993
same,normalized growth,"locus YDR392W, strain spt3, stronger effect = lower value",0.797
same,normalized growth,"locus YDR502C, strain sam2, stronger effect = lower value",0.996
same,normalized growth,"locus YEL003W, strain gim4, stronger effect = lower value",0.969
same,normalized growth,"locus YEL037C, strain rad23, stronger effect = lower value",0.981
same,normalized growth,"locus YEL061C, strain CIN8 (second series), stronger effect = lower value",0.979
same,normalized growth,"locus YEL061C, strain CIN8, stronger effect = lower value",1.01
same,normalized growth,"locus YER015W, strain faa2, stronger effect = lower value",0.968
same,normalized growth,"locus YER016W, strain bim1, stronger effect = lower value",0.985
same,normalized growth,"locus YER110C, stronger effect = lower value",1.01
same,normalized growth,"locus YER111C, strain swi4, stronger effect = lower value",0.997
same,normalized growth,"locus YER155C, strain BEM2 (second series), stronger effect = lower value",0.976
same,normalized growth,"locus YER155C, strain BEM2, stronger effect = lower value",1.01
same,normalized growth,"locus YER167W, strain BCK2, stronger effect = lower value",0.997
same,normalized growth,"locus YFR010W, strain ubp6, stronger effect = lower value",0.993
same,normalized growth,"locus YGL078C, strain dbp3, stronger effect = lower value",0.995
same,normalized growth,"locus YGL086W, strain mad1, stronger effect = lower value",0.997
same,normalized growth,"locus YGL167C, strain pmr1, stronger effect = lower value",1
same,normalized growth,"locus YGL173C, strain kem1, stronger effect = lower value",0.983
same,normalized growth,"locus YGL227W, strain vid30, stronger effect = lower value",0.978
same,normalized growth,"locus YGL240W, strain doc1, stronger effect = lower value",0.973
same,normalized growth,"locus YGL248W, strain PDE1, stronger effect = lower value",1.01
same,normalized growth,"locus YGL253W, strain hxk2, stronger effect = lower value",0.989
same,normalized growth,"locus YGR078C, strain PAC10, stronger effect = lower value",1.01
same,normalized growth,"locus YGR135W, strain pre9, stronger effect = lower value",0.989
same,normalized growth,"locus YGR229C, strain SMI1, stronger effect = lower value",0.886
same,normalized growth,"locus YGR252W, strain gcn5, stronger effect = lower value",0.978
same,normalized growth,"locus YHR013C, strain ard1, stronger effect = lower value",0.919
same,normalized growth,"locus YHR027C, strain rpn1, stronger effect = lower value",0.984
same,normalized growth,"locus YHR030C, strain SLT2, stronger effect = lower value",1 and 0.99
same,normalized growth,"locus YHR079C, strain IRE1 (second series), stronger effect = lower value",1
same,normalized growth,"locus YHR079C, strain IRE1, stronger effect = lower value",1.02
same,normalized growth,"locus YHR094C, strain hxt1, stronger effect = lower value",0.992
same,normalized growth,"locus YHR129C, strain ARP1, stronger effect = lower value",1
same,normalized growth,"locus YHR142W, strain chs7, stronger effect = lower value",0.954
same,normalized growth,"locus YHR200W, strain rpn10, stronger effect = lower value",0.991
same,normalized growth,"locus YIL066C, strain RNR3, stronger effect = lower value",1.02
same,normalized growth,"locus YIL073C, strain SPO22, stronger effect = lower value",0.967
same,normalized growth,"locus YIL125W, strain kgd1, stronger effect = lower value",1
same,normalized growth,"locus YIR030C, strain dcg1, stronger effect = lower value",0.997
same,normalized growth,"locus YJL092W, strain hpr5, stronger effect = lower value",0.961
same,normalized growth,"locus YJL095W, strain BCK1 (second series), stronger effect = lower value",1
same,normalized growth,"locus YJL095W, strain BCK1, stronger effect = lower value",0.936 and 1.02
same,normalized growth,"locus YJL115W, strain asf1, stronger effect = lower value",0.948
same,normalized growth,"locus YJL129C, strain trk1, stronger effect = lower value",0.96
same,normalized growth,"locus YJL134W, strain LCB3, stronger effect = lower value",1.01
same,normalized growth,"locus YJL154C, strain vps35, stronger effect = lower value",0.993
same,normalized growth,"locus YJL164C, strain tpk1, stronger effect = lower value",0.969
same,normalized growth,"locus YJL166W, strain qcr8, stronger effect = lower value",1
same,normalized growth,"locus YJL168C, strain set2, stronger effect = lower value",1
same,normalized growth,"locus YJL187C, strain SWE1 (second series), stronger effect = lower value",1.02
same,normalized growth,"locus YJR043C, strain POL32, stronger effect = lower value",0.911
same,normalized growth,"locus YJR066W, strain TOR1, stronger effect = lower value",0.94
